Inhibition data for 88 compounds are collected here from PubChem BioAssay AID651958 (The Scripps Research Institute Molecular Screening Center, 2012).

In all, about 370,000 compounds went through this assay and about 2,000 (0.54%) were called active. No stated cut-off is given here; in the data, active means inhibition above about 30%; inactive means the rest. The full list was thinned out, with actives kept by preference.

The subject of this assay is Crimean-Congo hemorrhagic fever virus L polyprotein viral ovarian tumor (vOTU) protease domain. The assay is described as follows: CCHFV vOTU protease inhibitors, primary screen, biochemical, Pep-AMC substrate, fluorescence (AID 651958). Further: 0% = vehicle wells with enzyme and 100% = no enzyme wells. The conditions noted are these: at 11.5 µM, stronger effect = higher value.
Consider `Cc1ccc(S(=O)(=O)N[C@H](CO)C(C)C)cc1`, for which the inhibition is 6.27% (inactive). Consider `COc1cc(C(=O)OCC(=O)NC23CC4CC(CC(C4)C2)C3)cc(OC)c1OC`, for which the inhibition is 12.9% (inactive). On to `COc1ccc(NC(=O)CNC(=O)Cn2ccc3ccccc3c2=O)c(OC)c1`, for which the inhibition is -6.81% (inactive).

For the compound `Cc1cccc(OCC(=O)Nc2ccc(C(=O)O)cc2NC(=O)COc2cccc(C)c2)c1`, the inhibition is 16.7% (inactive). For `COCCn1c(SCc2nc3cc(OC)c(OC)cc3c(=O)[nH]2)nnc1-c1ccncc1` the value was -3.09% (inactive); for `CC1(C)CC(=O)C(N=Nc2c(F)cccc2F)=C(O)C1`, 10.4% (inactive).

For `CC1(C)S[C@@H]2[C@H](NC(=O)COc3ccccc3)C(=O)N2C1C(=O)OCc1ccccc1` (stereo partly drawn), the inhibition was 3.3% (inactive). Turning to `COc1ccc(C2=Nc3cc(C)ccc3OC2)cc1`, the inhibition was 14.7% (inactive).

In the case of `COc1cccc(NC(=O)C(=O)c2cn(CC(=O)N3CCOCC3)c3ccccc23)c1`, the inhibition is 40.2% (active). Consider `CC(Oc1cccc(Cl)c1)C(=O)Nc1ccc(S(=O)(=O)Nc2ncccn2)cc1` (stereo not drawn), for which the inhibition is -1.27% (inactive). For `O=C(C(=O)N1CCC(CNS(=O)(=O)Cc2ccccc2)CC1)c1cc2ccccc2o1` the value was -0.44% (inactive); for `O=C(NC1CC1)C1=C[C@H](c2coc3ccccc3c2=O)C[C@H](OCCCCO)O1`, -2.05% (inactive). With `COc1ccc(CN2C(CC(=O)Nc3cccnc3)c3ccc(C(F)(F)F)cc3S2(=O)=O)cc1` (stereo not drawn) the figure was 1.05% (inactive); with `COc1ccc2c(c1)C(C)=CC(C)(C)N2C(=O)CNCc1ccc2c(c1)OCO2`, -2.62% (inactive). For the compound `COc1ccc(/C=C2\N=C3CCCN3C2=O)cc1`, the inhibition is 5.48% (inactive). Turning to `NC(=O)COc1ccc(C23CC4CC(CC(C4)C2)C3)cc1`, the inhibition was -6.98% (inactive). For `CC(=O)N1CCN(c2ccc(NCc3ccc(C(C)C)cc3)cc2)CC1` the value was 34.2% (active); for `CNc1ccc(SC#N)cc1`, 7.09% (inactive); for `Cc1ccc(C)c(OCCC(=O)OCC(=O)NC(=O)NCc2ccccc2)c1`, 0.04% (inactive). `CCOC(=O)C1=C(C)c2ccccc2OC1C(=O)OCC` (stereo not drawn): the inhibition is 16.2% (inactive). As for `Cc1nc2c(C(=O)NCc3cccs3)cnn2c(C)c1Cc1ccc(F)cc1`, the inhibition is 4.83% (inactive). On to `Cc1ccc(C2(C(F)(F)F)N=C3Sc4cc(C)cc(C)c4N3C(=O)N2)cc1` (stereo not drawn), for which the inhibition was -15.2% (inactive). For `Cc1ccc(C(=O)NC2CC(C)(C)NC(C)(C)C2)c(C)c1` the value was -8.23% (inactive); for `O=C(Cn1cnc2c(OCc3ccccc3)ncnc21)NCc1nc2ccccc2[nH]1`, -9.89% (inactive).

Consider `Cc1ccc2c(c1)C(c1ccccc1)N(C(=O)c1ccc(S(=O)(=O)N3CCOCC3)cc1)CC(=O)N2` (stereo not drawn), for which the inhibition was -6.16% (inactive). For `Cc1ccnc(NS(=O)(=O)c2ccc(NC(=O)c3oc4ccccc4c3C)cc2)n1` the value was 29.9% (active). With `Cc1ccc(C(=O)CN2C(=O)NC3(CCc4ccccc43)C2=O)c(C)c1` (stereo not drawn), the inhibition was -4.9% (inactive). As to `CC(C(=O)Nc1ccc(Cl)cc1Cl)N1CC=C(c2ccccc2)CC1` (stereo not drawn), the inhibition was -3.9% (inactive). Take `COc1ccc2c(c1)[C@H]1[C@H](CO2)[C@H](c2ccccc2)[C@]2(C)C(=O)Nc3cc(F)c(F)cc3C(=O)N12`: the inhibition is 0.66% (inactive).

As for `COc1cccc(CNC(=O)COC(=O)CN2C(=O)NC3(CCCCC3C)C2=O)c1` (stereo not drawn), the inhibition was -7.15% (inactive). With `NNC(=O)c1cccc(COCC(F)(F)C(F)F)c1` the figure was -1.18% (inactive); with `Cc1ccc(S(=O)(=O)/N=C2\C=C(NS(=O)(=O)c3ccc(C)cc3)C(=O)c3ccccc32)cc1`, 77.7% (active); with `COc1ccc(/C=N/NC(=O)Cn2cc(C(F)(F)F)ccc2=O)cc1`, 4.22% (inactive).

As to `Cc1cccc(C)c1NC1=NC(=S)N(c2ccc(N(C)C)cc2)C1(C)C`, the inhibition was 27.5% (inactive). For `CC(NC(=O)CN1CCN(Cc2ccc(Cl)cc2)C1=O)c1ccc2c(c1)OCCO2` (stereo not drawn), the inhibition is 11.5% (inactive). With `CC(Sc1nncn1C)C(=O)Nc1ccccc1-c1ccccc1` (stereo not drawn), the inhibition was 3.71% (inactive).

With `CCCCN=C1C([N+](=O)[O-])=CC=C2C1=NC1(CCCCC1)N2O`, the inhibition was 9.17% (inactive). Take `Cc1ccc(C)c(NS(=O)(=O)c2ccc(OCC(=O)NCc3cccnc3)cc2)c1`: the inhibition is 7.43% (inactive).

Turning to `COc1ccc(-n2nnnc2C(c2cccc3ccccc23)N2CCC(n3c(=O)[nH]c4ccccc43)CC2)cc1` (stereo not drawn), the inhibition is 7.58% (inactive). On to `Cc1noc(C)c1S(=O)(=O)Nc1ccc(C(=O)O)cc1`, for which the inhibition was 7.91% (inactive). With `CCCNC(=O)c1ccc(N2CCC3(CC2)CC(c2ccc(Cl)cc2)=NO3)c([N+](=O)[O-])c1` the figure was 5.33% (inactive). With `CC(=O)NC(C(=O)NCC(N)=O)C(C)C` (stereo not drawn) the figure was 3.21% (inactive). For the compound `CCOc1ccc(NC(=O)CCCCCN2C(=O)[C@@H]3Cc4ccccc4CN3C2=O)cc1`, the inhibition is 13.7% (inactive).

Take `CC1CCCN(c2ccc(C(=O)NCCc3ccccc3)cn2)C1` (stereo not drawn): the inhibition was -7.43% (inactive). As to `CC(C)CCNC(=O)Cn1c(=O)oc2cc(S(=O)(=O)N3CC(C)CC(C)C3)ccc21` (stereo not drawn), the inhibition was 7.1% (inactive). For `N[C@@H](Cc1ccccc1)C(=O)N1CCOCC1` the value was -2.24% (inactive); for `O=C(Nc1cccc(S(=O)(=O)N2CCCCC2)c1)c1ccc2c(c1)OCO2`, 30.3% (active). As for `CCC1=NN(C(=O)Cc2ccc([N+](=O)[O-])cc2)C(O)(c2ccc(Br)cc2)C1` (stereo not drawn), the inhibition was -9.95% (inactive). With `Cn1cccc1C(=O)NC(=O)COC(=O)Cc1coc2ccc3ccccc3c12`, the inhibition is 5.02% (inactive). As to `CC(C(=O)Nc1ccccc1-c1ccccc1)N1CCOCC1` (stereo not drawn), the inhibition was 30% (active).

For `CNc1nccc(-c2ccc(Cl)cc2)c1C#N`, the inhibition is -58.4% (inactive). For `CCN(CC)C(=O)C1=C(C)N(Cc2ccc(C(C)(C)C)cc2)C(=O)C(CC(=O)NCc2cccc3ccccc23)C1` (stereo not drawn) the value was 31.8% (active); for `CC(C)(C)OC(=O)NC(Cc1ccccc1)C(=O)NC(CSC1CCCCO1)C(=O)NN` (stereo not drawn), -4.89% (inactive); for `Cc1cc(C)c(S(=O)(=O)NN=C2c3ccccc3[C@H]3Cc4csc[n+]4[C@@H]23)c(C)c1`, 82.8% (active). Take `CN(C)C(=O)c1ccc2c(c1)C1C3CCC(C3)C1C(c1ccccc1)N2` (stereo not drawn): the inhibition was 5.37% (inactive). For the compound `Cc1ccc(-n2ncc(C(=O)NC3CC3)c2C2CCN(C(=O)OC(C)(C)C)CC2)c(C)c1`, the inhibition is 16% (inactive). Take `N#Cc1c(N)nc2c(c1N)CC(C(F)(F)F)O2` (stereo not drawn): the inhibition is -10.2% (inactive). For `O=C(CSc1nc2[nH]ncc2c(=O)[nH]1)Nc1ccc(F)cc1`, the inhibition was -2.83% (inactive). For `CCN(C[C@H]1N[C@@](CC)(C(=O)OC)[C@H]2C(=O)N(Cc3ccccc3)C(=O)[C@@H]12)S(=O)(=O)c1ccc(C(F)(F)F)cc1` the value was 29.7% (active); for `CCOC(=O)N1CCC(C(N)=O)CC1`, 8.61% (inactive); for `Cc1ncc([N+](=O)[O-])n1CCOC(=O)c1ccc(Br)cc1`, -0.48% (inactive). For `CC(C)(C)n1nnnc1C(c1ccccc1F)N1CCN(C(=O)c2ccco2)CC1` (stereo not drawn) the value was 9.18% (inactive); for `CCCCN(CC(=O)Nc1cccc(S(=O)(=O)N2CCCC2)c1)Cc1nc2ccccc2c(=O)[nH]1`, 3.14% (inactive); for `CCCSc1nc(NCc2ccco2)c2c3c(sc2n1)COC(C)(CC)C3` (stereo not drawn), 30.9% (active).

On to `CCN(CC)P(=O)(Oc1cccc(C)c1)N(CC)CC`, for which the inhibition is 32.4% (active).

For `COc1ccc(C(=O)OCC(=O)c2ccc(C)c(S(=O)(=O)N3CCOCC3)c2)cc1OC`, the inhibition was -12.5% (inactive). For `Oc1ccc(/C=N/Nc2ccc(C(F)(F)F)cn2)cc1O`, the inhibition is 31.3% (active). With `COc1ccccc1CNC(=O)COC(=O)c1cccs1` the figure was 0.12% (inactive).

In the case of `CCc1ccc(C2C(C#N)=C(N)N(N(C)C)C3=C2C(=O)CCC3)s1` (stereo not drawn), the inhibition is 1.4% (inactive).

For the compound `CC(C)(C)c1ccc(S(=O)(=O)NCC2CCN(C(=O)C(=O)c3cc4ccccc4o3)CC2)cc1`, the inhibition is 41.9% (active). Turning to `CC(C)(C)NC(=O)CN(C(=O)c1csnn1)c1ccccc1-c1ccccc1`, the inhibition was -7.68% (inactive). For `CCOC(=O)[C@H]1[C@H]2COc3ccccc3[C@@H]2N2C(=O)CN(Cc3ccccc3)C(=O)[C@@]12C` the value was -6.74% (inactive); for `CCCS(=O)(=O)NC(=O)C1(C)CCCN(C(=O)c2cc(C)on2)C1` (stereo not drawn), -4.97% (inactive). For `CCc1ccc(OC(C)C(=O)Nc2ccc(S(=O)(=O)Nc3cc(C)on3)cc2)cc1` (stereo not drawn) the value was 7.95% (inactive); for `Cc1ccc(NS(=O)(=O)c2ccc(N/N=C/c3ccccc3OCC(=O)O)c([N+](=O)[O-])c2)c(C)c1`, 49.3% (active). As to `COc1ccc(CN2CCC(C)(Oc3cccc(F)c3)C2)c2ccccc12` (stereo not drawn), the inhibition was 10% (inactive).

As for `CCCNC(=S)N1CCC(NC(=O)C23CC4CC(CC(C4)C2)C3)CC1`, the inhibition was -4.34% (inactive). With `CC(C(=O)N=Nc1c(O)n(C)c2ccc(Br)cc12)n1cnc2ccccc2c1=O` (stereo not drawn) the figure was -4.46% (inactive); with `CCC1(C)Cc2c(sc3nnn(CC(=O)Nc4ccc(Cl)cc4)c(=O)c23)CO1` (stereo not drawn), -1.67% (inactive). For `Cc1ccc(S(=O)(=O)/N=S(\C)C(C)C)cc1` (stereo not drawn), the inhibition is -11.6% (inactive). With `Oc1c(Cl)cc(Cl)c(Cl)c1Cc1c(O)c(Cl)cc(Cl)c1Cl` the figure was 39% (active). For the compound `Clc1ccc(C(Cn2ccnc2)OCc2ccsc2Cl)c(Cl)c1` (stereo not drawn), the inhibition is 9.88% (inactive).

As for `Cc1nnc(SC(C)C(=O)Nc2ccc(S(=O)(=O)NC3CCCCC3)cc2)s1` (stereo not drawn), the inhibition was 31.6% (active). On to `O=C(Nc1cccc(S(=O)(=O)N2CCCCC2)c1)c1cncc(Br)c1`, for which the inhibition is 17.5% (inactive).

In the case of `CCCCCCN1C[C@@H](O)[C@H](n2cc(COC(=O)c3ccccc3)nn2)C[C@@H]1c1ccc(Cl)cc1`, the inhibition is -5.93% (inactive). With `COc1ccc(C(=O)COC(=O)c2ccc([N+](=O)[O-])s2)cc1OC` the figure was 34.1% (active). With `Cc1noc(/C=C/c2ccco2)c1S(=O)(=O)N1CCC(C(=O)Nc2ccc(Cl)cn2)CC1` the figure was 2.84% (inactive); with `Cc1cccc(CN2CCC(n3nccc3NC(=O)c3ccccc3C)CC2)n1`, -2.72% (inactive).
